# Measurements reported in PubChem BioAssay (EPA / NIEHS).
# Active and inactive are the calls of the source. The calls were made as follows: active = hit-call score of the fitted dose curve at least 0.9, where 1 is the maximum; inactive = score below 0.9.
# Tests used:
# [1] = ATG_GLI_CIS: Attagene CIS-FACTORIAL HepG2 Assay for human Zinc Finger Protein GLI1 (AID 2282945); conditions: HepG2, Attagene cis-factorial reporter mRNA, GLI element; actives raise or lower the signal
# Procedure, shortened: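 Transiently transfected HepG2 cells report endogenous transcription factor activity via cis-element-driven reporter units. After 24 h compound exposure, reporter mRNA was measured by RT-PCR with capillary electrophoresis; bidirectional fitting against DMSO baseline.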
# [2] = ATG_GRE_CIS: Attagene CIS-FACTORIAL HepG2 Assay for human Glucocorticoid Response Elements (GRE) (AID 2282947); conditions: HepG2 GRE cis-reporter, Attagene multiplex mRNA; actives raise or lower the signal
# Procedure, shortened: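 Fluorescence intensity of reporter-specific cDNA fragments, separated by capillary electrophoresis, provides the signal. Constructs carry cis-regulating promoters in transiently transfected HepG2 liver cells; 24 h incubation; fitting is bidirectional against DMSO.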
# [3] = ATG_ISRE_CIS: Attagene CIS-FACTORIAL HepG2 Assay for human Interferon Regulatory Factor 1 (IRF1) binding to an Interferon-Stimulated Response Element (ISRE) (AID 2282948); conditions: HepG2 ISRE cis-reporter (Attagene), mRNA transcription readout; actives raise or lower the signal
# Procedure, shortened: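 Signal reflects induction or loss of ISRE-linked reporter mRNA in transiently transfected HepG2 cells after a 24 h treatment, detected by fluorescent RT-PCR fragments on capillary electrophoresis and normalised to DMSO.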
# [4] = ATG_M_32_CIS: Attagene CIS-FACTORIAL HepG2 Assay for M32 Transcription Factor (Internal Marker) (AID 2282949); conditions: HepG2 Attagene cis-factorial M32 reporter, mRNA; actives raise or lower the signal;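 also: background control marker of the multiplexed CIS panel rather than a real target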
# Procedure, shortened: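 HepG2 transfectants (cis-regulated reporter transcription units) dosed 24 h. Reporter mRNA by RT-PCR plus CE, analysed as gain or loss relative to DMSO.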
# [5] = ATG_M_06_CIS: Attagene CIS-FACTORIAL HepG2 Assay for M06 Transcription Factor (Internal Marker) (AID 2282950); conditions: HepG2 Attagene CIS-FACTORIAL M06 internal marker reporter; actives raise or lower the signal
# Procedure, shortened: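 HepG2 liver cells, 24 h exposure. Reporter transcripts from transfected cis-element constructs quantified by RT-PCR/capillary electrophoresis fluorescence. Bidirectional curve fit against DMSO.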
# [6] = target: Hypoxia-inducible factor 1-alpha (Homo sapiens) (UniProt Q16665); experiment: ATG_HIF1a_CIS: Attagene CIS-FACTORIAL HepG2 Assay for human Hypoxia Inducible Factor 1 (HIF1A) (AID 2282951); conditions: HepG2 Attagene cis-factorial HIF1a reporter transcription; actives raise or lower the signal
# Sequence of Hypoxia-inducible factor 1-alpha (Homo sapiens) (Q16665 whole entry, looked up, the tested form may be a part): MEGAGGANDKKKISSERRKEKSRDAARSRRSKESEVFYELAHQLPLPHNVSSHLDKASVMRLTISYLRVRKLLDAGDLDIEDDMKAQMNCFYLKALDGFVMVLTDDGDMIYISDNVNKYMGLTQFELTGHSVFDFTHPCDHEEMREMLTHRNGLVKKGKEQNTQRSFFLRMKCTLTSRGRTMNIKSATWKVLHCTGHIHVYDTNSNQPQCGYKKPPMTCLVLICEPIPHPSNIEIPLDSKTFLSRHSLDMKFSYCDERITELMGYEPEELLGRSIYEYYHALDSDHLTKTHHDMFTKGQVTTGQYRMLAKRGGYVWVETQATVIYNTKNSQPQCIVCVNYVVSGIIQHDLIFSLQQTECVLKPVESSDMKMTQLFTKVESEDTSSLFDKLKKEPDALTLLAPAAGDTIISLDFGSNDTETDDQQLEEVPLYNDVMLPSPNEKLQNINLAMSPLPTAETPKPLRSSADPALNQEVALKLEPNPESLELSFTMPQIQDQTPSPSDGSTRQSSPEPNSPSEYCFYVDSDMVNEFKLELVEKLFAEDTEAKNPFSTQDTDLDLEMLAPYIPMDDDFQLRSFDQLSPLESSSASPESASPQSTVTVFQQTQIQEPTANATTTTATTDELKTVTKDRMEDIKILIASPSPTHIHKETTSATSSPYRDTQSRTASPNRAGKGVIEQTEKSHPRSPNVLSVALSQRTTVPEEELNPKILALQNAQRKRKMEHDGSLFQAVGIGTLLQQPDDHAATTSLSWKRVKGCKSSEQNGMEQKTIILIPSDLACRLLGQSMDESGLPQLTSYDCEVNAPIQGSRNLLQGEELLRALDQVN
# Procedure, shortened: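 Transient MRTU transfection of human HepG2 liver cells, 24 h compound treatment, then total RNA isolation, oligo(dT) reverse transcription, PCR amplification, fluorescent labelling and capillary electrophoresis of reporter fragments. Gain or loss relative to DMSO.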
# [7] = target: Hepatocyte nuclear factor 6 (Homo sapiens) (UniProt Q9UBC0); experiment: ATG_HNF6_CIS: Attagene CIS-FACTORIAL HepG2 Assay for human Hepatocyte Nuclear Factor 6 (HNF6) (AID 2282952); conditions: HepG2 Attagene cis-factorial HNF6 reporter transcription; actives raise or lower the signal
# Sequence of Hepatocyte nuclear factor 6 (Homo sapiens) (Q9UBC0 whole entry, looked up, the tested form may be a part): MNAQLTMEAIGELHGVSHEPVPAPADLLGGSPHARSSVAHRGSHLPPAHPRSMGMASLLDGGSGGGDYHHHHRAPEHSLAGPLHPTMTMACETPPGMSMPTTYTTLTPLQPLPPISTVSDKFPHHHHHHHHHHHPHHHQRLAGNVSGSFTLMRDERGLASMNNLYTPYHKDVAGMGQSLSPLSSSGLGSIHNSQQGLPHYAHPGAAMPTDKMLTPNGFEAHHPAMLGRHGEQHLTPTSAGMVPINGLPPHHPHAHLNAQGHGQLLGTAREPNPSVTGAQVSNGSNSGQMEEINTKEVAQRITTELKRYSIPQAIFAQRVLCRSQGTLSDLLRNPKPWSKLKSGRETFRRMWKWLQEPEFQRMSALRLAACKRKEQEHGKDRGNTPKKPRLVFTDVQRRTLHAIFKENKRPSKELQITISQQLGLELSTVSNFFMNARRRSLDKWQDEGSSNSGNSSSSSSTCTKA
# Procedure, shortened: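 Readout: fluorescent reporter-transcript fragments resolved by capillary electrophoresis after RT-PCR, reflecting endogenous factor activity in transfected HepG2. Exposure 24 h. Gain or loss of signal fitted bidirectionally against DMSO.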
# [8] = target: Heat shock factor protein 1 (Homo sapiens) (UniProt Q00613); experiment: ATG_HSE_CIS: Attagene CIS-FACTORIAL HepG2 Assay for human Heat Shock Transcription Factor 1 (HSE) (AID 2282953); conditions: HepG2 HSE cis-reporter, Attagene RNA transcription; actives raise or lower the signal
# Sequence of Heat shock factor protein 1 (Homo sapiens) (Q00613 whole entry, looked up, the tested form may be a part): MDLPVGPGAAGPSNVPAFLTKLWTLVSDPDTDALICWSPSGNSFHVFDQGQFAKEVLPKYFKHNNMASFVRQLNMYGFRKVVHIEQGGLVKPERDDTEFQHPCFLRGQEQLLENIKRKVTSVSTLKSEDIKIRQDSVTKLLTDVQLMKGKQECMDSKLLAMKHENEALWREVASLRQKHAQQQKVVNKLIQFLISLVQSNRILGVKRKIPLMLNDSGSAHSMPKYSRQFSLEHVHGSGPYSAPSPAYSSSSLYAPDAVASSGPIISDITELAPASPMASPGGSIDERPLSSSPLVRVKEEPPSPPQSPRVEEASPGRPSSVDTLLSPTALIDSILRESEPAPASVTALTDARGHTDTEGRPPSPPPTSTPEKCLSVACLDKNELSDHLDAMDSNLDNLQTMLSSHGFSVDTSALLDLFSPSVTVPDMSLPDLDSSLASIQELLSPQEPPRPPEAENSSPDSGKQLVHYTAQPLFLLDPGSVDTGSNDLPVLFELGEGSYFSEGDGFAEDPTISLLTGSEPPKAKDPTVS
# Procedure, shortened: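 Endogenous transcription factor activity captured via cis-promoter reporter units transfected into HepG2; treatment lasted 24 h. Fluorescence intensity of reporter fragments analysed with bidirectional curve fitting, DMSO baseline.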
# [9] = ATG_MRE_CIS: Attagene CIS-FACTORIAL HepG2 Assay for human Metal Responsive Element (MRE) (AID 2282954); conditions: HepG2 MRE cis-reporter transcription, Attagene multiplex; actives raise or lower the signal
# Procedure, shortened: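 Measured here is mRNA induction from an MRE cis-element reporter in HepG2 after 24 h, quantified by fluorescence of labelled RT-PCR products on capillary electrophoresis; gain- and loss-of-signal fits use DMSO as baseline.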
# [10] = ATG_PBREM_CIS: Attagene CIS-FACTORIAL HepG2 Assay for human Phenobarbital-responsive Enhancer Module (PBREM) (AID 2282955); conditions: HepG2 PBREM cis-reporter, Attagene multiplexed transcription; actives raise or lower the signal
# Procedure, shortened: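 Endogenous transcription factors in human liver HepG2 cells drive a PBREM cis-element reporter, whose transcript level after 24 h treatment is quantified by RT-PCR with capillary electrophoresis; activity fitted in both directions against DMSO.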
# [11] = target: Paired box protein Pax-6 (Homo sapiens) (UniProt P26367); experiment: ATG_Pax6_CIS: Attagene CIS-FACTORIAL HepG2 Assay for human Paired Box 6 (PAX6) (AID 2282956); conditions: HepG2 CIS-FACTORIAL PAX6 reporter transcription, RNA readout; actives raise or lower the signal
# Sequence of Paired box protein Pax-6 (Homo sapiens) (P26367 whole entry, looked up): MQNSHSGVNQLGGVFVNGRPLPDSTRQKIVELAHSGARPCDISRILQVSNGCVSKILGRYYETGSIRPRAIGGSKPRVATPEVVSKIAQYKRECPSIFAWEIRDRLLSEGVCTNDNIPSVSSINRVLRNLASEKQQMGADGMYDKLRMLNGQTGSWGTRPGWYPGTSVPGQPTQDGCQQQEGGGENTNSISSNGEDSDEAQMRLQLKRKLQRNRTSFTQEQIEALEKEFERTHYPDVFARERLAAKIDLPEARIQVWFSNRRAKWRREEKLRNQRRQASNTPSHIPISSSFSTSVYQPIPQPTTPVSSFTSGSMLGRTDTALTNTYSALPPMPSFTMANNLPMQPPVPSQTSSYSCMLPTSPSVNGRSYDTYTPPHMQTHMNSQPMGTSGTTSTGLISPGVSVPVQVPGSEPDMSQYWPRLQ
# Procedure, shortened: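 Values derive from bidirectional curve fitting of reporter mRNA signal relative to DMSO. HepG2 cells bearing transfected cis-regulated MRTUs were exposed for 24 h; transcripts were read by RT-PCR and capillary electrophoresis.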
# [12] = ATG_PXRE_CIS: Attagene CIS-FACTORIAL HepG2 Assay for human Pregnane X Receptor Element (PXRE) (AID 2282957); conditions: HepG2 Attagene CIS-FACTORIAL PXRE reporter, mRNA; actives raise or lower the signal
# Procedure, shortened: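 Read-out: fluorescence of reporter-specific RT-PCR products resolved by capillary electrophoresis, fitted bidirectionally relative to DMSO. Human HepG2 liver cells carried transfected cis-promoter reporter units and were exposed to chemicals for 24 h.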
# [13] = ATG_PPRE_CIS: Attagene CIS-FACTORIAL HepG2 Assay for human Peroxisome Proliferator-activated Response Element (PPRE) (AID 2282958); conditions: HepG2 PPRE cis-element reporter, Attagene transcription factor profiling; actives raise or lower the signal
# Procedure, shortened: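 HepG2, transient MRTU transfection (cis promoter elements, endogenous TFs). 24 h dosing. RNA → oligo(dT) RT → PCR → 6-FAM primer extension → HpaI digest → CE. Bidirectional fit vs DMSO.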
# [14] = ATG_RORE_CIS: Attagene CIS-FACTORIAL HepG2 Assay for human RAR-related Orphan Receptor Element (RORE) (AID 2282959); conditions: HepG2 Attagene cis-factorial RORE reporter, mRNA; actives raise or lower the signal
# Procedure, shortened: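 Transient MRTU transfection of human HepG2 liver cells (FuGene 6); 24 h compound exposure; TriZol RNA, oligo(dT) RT, PCR, FAM labeling, HpaI cut, CE fragment analysis. DMSO = negative control/baseline.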
# [15] = ATG_Sox_CIS: Attagene CIS-FACTORIAL HepG2 Assay for human SRY-box transcription factor (SOX) (AID 2282960); conditions: HepG2 Attagene cis-factorial SOX reporter, mRNA; actives raise or lower the signal
# Procedure, shortened: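 Endogenous factor activity in human liver HepG2 cells carrying transfected cis-regulated reporter units. RNA taken 24 h post-dose, reverse-transcribed, PCR-amplified and sized by capillary electrophoresis. Gain or loss of signal fitted relative to DMSO.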
# [16] = target: Transcription factor Sp1 (Homo sapiens) (UniProt P08047); experiment: ATG_Sp1_CIS: Attagene CIS-FACTORIAL HepG2 Assay for human Specificity Protein 1 (Sp1) (AID 2282961); conditions: HepG2 Sp1 cis-reporter transcription, actives raise or lower the signal
# Sequence of Transcription factor Sp1 (Homo sapiens) (P08047 whole entry, looked up): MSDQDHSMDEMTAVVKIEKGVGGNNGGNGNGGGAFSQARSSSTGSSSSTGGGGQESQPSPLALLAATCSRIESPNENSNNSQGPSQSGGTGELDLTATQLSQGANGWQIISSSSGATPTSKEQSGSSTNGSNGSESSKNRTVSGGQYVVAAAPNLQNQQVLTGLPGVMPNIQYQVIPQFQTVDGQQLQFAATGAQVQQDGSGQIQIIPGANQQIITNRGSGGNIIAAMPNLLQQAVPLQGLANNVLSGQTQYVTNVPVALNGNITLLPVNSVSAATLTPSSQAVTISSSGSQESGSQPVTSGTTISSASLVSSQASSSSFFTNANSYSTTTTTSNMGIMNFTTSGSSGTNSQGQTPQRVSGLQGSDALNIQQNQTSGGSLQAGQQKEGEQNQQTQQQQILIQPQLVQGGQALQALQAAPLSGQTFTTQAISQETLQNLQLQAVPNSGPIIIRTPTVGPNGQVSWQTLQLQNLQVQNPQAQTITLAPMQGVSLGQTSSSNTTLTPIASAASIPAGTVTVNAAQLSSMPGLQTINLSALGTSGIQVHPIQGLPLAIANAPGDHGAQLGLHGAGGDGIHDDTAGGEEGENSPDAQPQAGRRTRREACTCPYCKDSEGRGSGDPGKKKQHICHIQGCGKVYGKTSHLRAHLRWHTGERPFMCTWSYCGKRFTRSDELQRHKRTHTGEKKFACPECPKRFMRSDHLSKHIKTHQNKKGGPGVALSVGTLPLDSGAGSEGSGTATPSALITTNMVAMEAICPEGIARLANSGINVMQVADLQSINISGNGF
# Procedure, shortened: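 Transient MRTU-transfected HepG2, 24 h compound exposure. Total RNA → oligo(dT) RT → PCR of reporter → 6-FAM primer extension → HpaI digest → CE. Endpoint fitted both directions vs DMSO.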
# [17] = ATG_SREBP_CIS: Attagene CIS-FACTORIAL HepG2 Assay for human Sterol Regulatory Element Binding (SREBP) (AID 2282962); conditions: HepG2 Attagene cis-factorial SREBP reporter, mRNA; actives raise or lower the signal
# Procedure, shortened: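 Values derive from bidirectional curve fitting with DMSO as baseline. The underlying measurement is reporter mRNA from cis-element-regulated units in transiently transfected HepG2, quantified by RT-PCR and capillary electrophoresis after 24 h exposure.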
# [18] = target: Signal transducer and activator of transcription 3 (Homo sapiens) (UniProt P40763); experiment: ATG_STAT3_CIS: Attagene CIS-FACTORIAL HepG2 Assay for human Signal Transducer and Activator of Transcription 3 (STAT3) (AID 2282963); conditions: HepG2, Attagene cis-factorial STAT3 reporter transcription; actives raise or lower the signal
# Sequence of Signal transducer and activator of transcription 3 (Homo sapiens) (P40763 whole entry, looked up, the tested form may be a part): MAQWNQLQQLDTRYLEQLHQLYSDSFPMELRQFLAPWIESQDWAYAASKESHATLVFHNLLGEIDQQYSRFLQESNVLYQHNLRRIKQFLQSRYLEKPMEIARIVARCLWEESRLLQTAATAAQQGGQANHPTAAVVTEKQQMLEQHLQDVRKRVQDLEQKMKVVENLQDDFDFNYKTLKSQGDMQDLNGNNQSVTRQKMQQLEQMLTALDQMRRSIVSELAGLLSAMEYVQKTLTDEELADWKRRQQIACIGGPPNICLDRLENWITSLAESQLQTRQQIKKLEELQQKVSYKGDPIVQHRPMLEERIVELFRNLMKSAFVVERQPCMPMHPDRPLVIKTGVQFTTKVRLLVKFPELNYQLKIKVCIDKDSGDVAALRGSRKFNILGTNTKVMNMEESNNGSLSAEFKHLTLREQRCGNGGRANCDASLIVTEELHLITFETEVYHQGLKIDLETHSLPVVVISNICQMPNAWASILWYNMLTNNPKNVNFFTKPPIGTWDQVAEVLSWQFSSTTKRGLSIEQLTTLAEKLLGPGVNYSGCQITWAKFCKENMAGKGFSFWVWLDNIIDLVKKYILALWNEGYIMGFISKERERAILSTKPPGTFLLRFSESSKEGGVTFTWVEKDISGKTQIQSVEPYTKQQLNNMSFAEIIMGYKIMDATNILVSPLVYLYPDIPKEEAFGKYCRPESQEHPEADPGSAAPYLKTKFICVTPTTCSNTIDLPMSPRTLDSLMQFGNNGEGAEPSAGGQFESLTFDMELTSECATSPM
# Procedure, shortened: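 Fluorescence intensity of 6-FAM-labelled reporter fragments, separated by capillary electrophoresis after RT-PCR, gave the signal. Cells were HepG2 transfected with cis-element reporter units and treated 24 h; fitting was bidirectional relative to DMSO.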
# [19] = ATG_TA_CIS: Attagene CIS-FACTORIAL HepG2 Assay for human TA Basal Promoter (AID 2282964); conditions: HepG2 Attagene CIS-factorial TA basal promoter reporter; actives raise or lower the signal
# Procedure, shortened: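 Fluorescence from labelled RT-PCR reporter fragments, separated by capillary electrophoresis, gives the signal. Cells: HepG2 transiently carrying multiple reporter units, 24 h chemical dosing. Gain or loss relative to DMSO.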
# [20] = target: Bile acid receptor (Homo sapiens) (UniProt Q96RI1); experiment: ATG_IR1_CIS: Attagene CIS-FACTORIAL HepG2 Assay for human Nuclear Receptor Subfamily 1 Group H Member 4 (NR1H4), IR1 submotif (AID 2282946); conditions: IR1 reporter transcription, actives raise or lower the signal
# Sequence of Bile acid receptor (Homo sapiens) (Q96RI1 whole entry, looked up): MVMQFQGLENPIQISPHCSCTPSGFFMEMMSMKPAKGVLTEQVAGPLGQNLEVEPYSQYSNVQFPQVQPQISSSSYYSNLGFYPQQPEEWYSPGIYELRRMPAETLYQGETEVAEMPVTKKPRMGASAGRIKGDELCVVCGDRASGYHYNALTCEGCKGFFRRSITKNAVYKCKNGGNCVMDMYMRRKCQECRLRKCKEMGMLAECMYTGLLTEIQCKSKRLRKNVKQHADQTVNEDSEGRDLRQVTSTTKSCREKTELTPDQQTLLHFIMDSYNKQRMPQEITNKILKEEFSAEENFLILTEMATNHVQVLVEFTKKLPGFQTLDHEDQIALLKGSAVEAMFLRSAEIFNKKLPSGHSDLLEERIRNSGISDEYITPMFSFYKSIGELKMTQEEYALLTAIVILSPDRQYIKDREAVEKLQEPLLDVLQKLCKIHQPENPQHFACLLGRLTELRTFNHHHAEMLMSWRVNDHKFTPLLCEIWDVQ
# Procedure, shortened: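 Fluorescence of capillary-separated, HpaI-digested RT-PCR reporter products gave IR1-element mRNA induction in HepG2 cells 24 h after dosing. Endogenous transcription factors drove the cis-regulated reporters; activity was fitted bidirectionally against DMSO.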
structure (smiles),measurement,setting,value
CCN(CC)c1nc(C)cc(OP(=S)(OC)OC)n1,outcome,[1],inactive
same,outcome,[2],inactive
same,outcome,[3],inactive
same,outcome,[4],inactive
same,outcome,[5],inactive
same,AC50,[6],50 µM (active)
same,outcome,[7],inactive
same,outcome,[8],inactive
same,AC50,[9],50 µM (active)
same,outcome,[10],inactive
same,outcome,[11],inactive
same,AC50,[12],3.38 µM (active)
same,AC50,[13],34.1 µM (active)
same,AC50,[14],20 µM (active)
same,outcome,[15],inactive
same,outcome,[16],inactive
same,outcome,[17],inactive
same,outcome,[18],inactive
same,outcome,[19],inactive
CNC(=O)Oc1cccc2ccccc12,outcome,[1],inactive
same,outcome,[20],inactive
same,outcome,[3],inactive
same,outcome,[4],inactive
same,outcome,[5],inactive
same,outcome,[6],inactive
same,outcome,[7],inactive
same,outcome,[8],inactive
same,AC50,[9],50 µM (active)
same,outcome,[10],inactive
same,outcome,[11],inactive
same,AC50,[12],37.9 µM (active)
same,outcome,[14],inactive
same,outcome,[15],inactive
same,outcome,[16],inactive
same,outcome,[17],inactive
same,outcome,[18],inactive
same,outcome,[19],inactive
CCCC(=NOCC)C1=C(O)CC(CC(C)SCC)CC1=O (stereo not given),outcome,[1],inactive
same,outcome,[2],inactive
same,outcome,[3],inactive
same,outcome,[4],inactive
same,outcome,[5],inactive
same,outcome,[6],inactive
same,outcome,[7],inactive
same,outcome,[9],inactive
same,outcome,[10],inactive
same,outcome,[11],inactive
same,AC50,[12],29.5 µM (active)
same,outcome,[13],inactive
same,outcome,[14],inactive
same,outcome,[15],inactive
same,outcome,[16],inactive
same,outcome,[17],inactive
same,outcome,[18],inactive
same,outcome,[19],inactive
COC(=O)N(C(=O)N1CO[C@@]2(C(=O)OC)Cc3cc(Cl)ccc3C2=N1)c1ccc(OC(F)(F)F)cc1,outcome,[1],inactive
same,outcome,[2],inactive
same,outcome,[3],inactive
same,outcome,[4],inactive
same,outcome,[5],inactive
same,outcome,[6],inactive
same,outcome,[7],inactive
same,AC50,[9],2.11 µM (active)
same,outcome,[11],inactive
same,AC50,[12],1.24 µM (active)
same,outcome,[13],inactive
same,AC50,[14],13.2 µM (active)
same,outcome,[15],inactive
same,outcome,[16],inactive
same,AC50,[17],5.39 µM (active)
same,outcome,[18],inactive
same,outcome,[19],inactive
Nc1c(Cl)c(F)nc(OCC(=O)O)c1Cl,outcome,[1],inactive
same,outcome,[2],inactive
same,outcome,[3],inactive
same,outcome,[4],inactive
same,outcome,[5],inactive
same,outcome,[6],inactive
same,outcome,[7],inactive
same,outcome,[9],inactive
same,outcome,[10],inactive
same,outcome,[11],inactive
same,AC50,[12],50 µM (active)
same,outcome,[14],inactive
same,outcome,[15],inactive
same,outcome,[16],inactive
same,outcome,[17],inactive
same,outcome,[18],inactive
same,outcome,[19],inactive
CCSC(=O)N1CCCCCC1,outcome,[1],inactive
same,outcome,[3],inactive
same,outcome,[4],inactive
same,outcome,[5],inactive
same,outcome,[6],inactive
same,outcome,[7],inactive
same,outcome,[8],inactive
same,outcome,[9],inactive
same,outcome,[10],inactive
same,outcome,[11],inactive
same,AC50,[12],15.9 µM (active)
same,outcome,[13],inactive
same,outcome,[14],inactive
same,outcome,[15],inactive
same,outcome,[16],inactive
same,outcome,[17],inactive
same,outcome,[18],inactive
same,outcome,[19],inactive
N#Cc1c[nH]cc1-c1cccc2c1OC(F)(F)O2,outcome,[1],inactive
same,outcome,[2],inactive
same,outcome,[3],inactive
same,outcome,[4],inactive
same,outcome,[5],inactive
same,outcome,[6],inactive
same,outcome,[7],inactive
same,outcome,[8],inactive
same,AC50,[9],8.67 µM (active)
same,outcome,[11],inactive
same,AC50,[12],11.6 µM (active)
same,AC50,[13],13.2 µM (active)
same,outcome,[14],inactive
same,AC50,[15],3.85 µM (active)
same,outcome,[16],inactive
same,outcome,[17],inactive
same,outcome,[18],inactive
same,outcome,[19],inactive
